Assay [1] can be described thus: sensitizers of A549 cells to miR-34 induction, primary screen, imaging, A549 dox-inducible miR-34, nuclei and caspase counts (AID 1347080;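 active = compounds whose cell count with miR-34 switched on is under 0.7 times the count with it off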). The settings on record: A549 miR-34 inducible, Hoechst nuclei count, 48 h.
The nature of assay [2]: survival rescue of mitochondrial mutant cells in low glucose, primary screen, MELAS cybrids, Rieske KO mouse fibroblasts, CellTiter-Glo (AID 1508586;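 active = mean z-score across replicates of 1.96 or higher in either the MELAS or the Rieske mutant cell line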;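 note: z relative to plate mean and SD of compound and empty wells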). (In ATP-based viability assays light output follows the ATP content of the culture.)
Assay [3] can be described thus: viability rescue of complex I mutant cybrids, primary screen, cell-based, galactose medium, ATP luminescence (AID 1645843;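 active = z-score of at least 1.8 in each of two replicates, scored against plate mean and spread of sample wells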;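 note: positive z means more ATP and so rescue of galactose-driven cybrid death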). The settings on record: complex I mutant cybrid cells, 72 h, stronger effect = higher value.
A short description of assay [4]: LFS_MB_P medulloblastoma growth inhibition, cell-based, chromothripsis tumors, cisplatin or BGB combos (AID 1671449).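 Note: cells exposed for 96 hours; 0% = vehicle DMSO and 100% = killing by high DMSO.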 The settings on record: LFS_MB_P medulloblastoma cells.
Assay [5] is described as follows: HDN33 neuroblastoma growth inhibition, cell-based, chromothripsis tumors, cisplatin or BGB combos (AID 1671450).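 Note: cells exposed to compound for four days; 0% = vehicle DMSO and 100% = cell killing by high DMSO.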 The settings on record: HDN33 neuroblastoma cells, stronger effect = higher value.
A short description of assay [6]: ICB984 medulloblastoma cell growth inhibition, synergistic combos for chromothripsis tumors, cisplatin or BGB combos (AID 1671451; call rule not given here;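 note: cells exposed for 96 hours before readout; 0% = vehicle DMSO and 100% = killing by high DMSO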). The settings on record: ICB984 medulloblastoma cells, drug combinations, stronger effect = higher value.
Assay [7] is described as follows: LFS_MB_1R medulloblastoma cell growth inhibition, synergistic combos for chromothripsis tumors, cisplatin or BGB combos (AID 1671452).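 Note: cells exposed for 96 hours before readout.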 The settings on record: LFS_MB_1R medulloblastoma cells, stronger effect = higher value.
Assay [8] is described as follows: HTB85 osteosarcoma cell growth inhibition, synergistic combos for chromothripsis tumors, BGB or cisplatin IC20 combos (AID 1671453).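 Note: cells exposed for 96 hours before readout; 0% = vehicle DMSO and 100% = high DMSO killing control.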 The settings on record: HTB85 osteosarcoma cells, drug combinations, stronger effect = higher value.
Assay [9] is described as follows: CRL2098 osteosarcoma cell growth inhibition, synergistic combos for chromothripsis tumors, BGB or cisplatin IC20 combos (AID 1671454).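 Note: cells exposed for 96 h before readout; 0% = vehicle DMSO and 100% = killing by high DMSO.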 The settings on record: CRL2098 osteosarcoma cells, drug combinations, stronger effect = higher value.
Assay [10] can be described thus: HD-MB03 medulloblastoma cell growth inhibition, synergistic combos for chromothripsis tumors, BGB or cisplatin IC20 combos (AID 1671455; in the data active = inhibition above about 83%;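 note: 0% = vehicle DMSO and 100% = high DMSO as cytotoxic control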). The settings on record: HD-MB03 medulloblastoma cells, stronger effect = higher value.
Assay [11] in a line: UWB1.289 ovarian carcinoma cell growth inhibition, synergistic combos for chromothripsis tumors, BGB or cisplatin combos (AID 1671456).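 Note: cells exposed to compound for four days; 0% = vehicle DMSO and 100% = killing by high DMSO.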 The settings on record: UWB1.289 ovarian carcinoma cells, stronger effect = higher value.
The nature of assay [12]: LFS_MB_2R medulloblastoma cell growth inhibition, synergistic combos for chromothripsis tumors, cisplatin combos (AID 1671457).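 Note: cells exposed to compound for four days before readout.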 The settings on record: LFS_MB_2R medulloblastoma cells, stronger effect = higher value.
A short description of assay [13]: MDA-MB-436 breast carcinoma cell growth inhibition, synergistic combos for chromothripsis tumors, BGB or cisplatin combos (AID 1671458; call rule not given here;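 note: cells exposed for 96 hours; 0% = vehicle DMSO and 100% = killing by high DMSO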). The settings on record: MDA-MB-436 breast carcinoma growth inhibition, drug combinations, stronger effect = higher value.
Assay [14] is described as follows: UWB1.289_BRCA1 ovarian cancer growth, cell-based, BGB or cisplatin combinations (AID 1671459). The settings on record: UWB1.289 BRCA1 ovarian carcinoma, drug combinations, stronger effect = higher value.
A short description of assay [15]: human astrocyte viability loss, single and combined drugs, cytotoxicity control for chromothriptic childhood tumor combination screen, cell-based, BGB or cisplatin IC20 combos (AID 1671460).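 Note: cells exposed to compounds for 96 hours before viability readout; 0% = vehicle and 100% = killing control.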 The settings on record: Human astrocytes, drug combinations, stronger effect = higher value.
[16] abbreviates: stronger effect = lower value, cell number ratio, induced over uninduced.
Where [17] appears, read: measured here: relative caspase fold change +Dox/-Dox.
Where [18] appears, read: measured here: total cells with miR-34 induction, stronger effect = lower value.
[19] abbreviates: measured here: total cells without miR-34 induction.
Where [20] appears, read: MELAS cybrid survival, CellTiter-Glo 48 h, stronger effect = higher value.
[21] abbreviates: Rieske KO mouse fibroblast survival, CellTiter-Glo 72 h.
Setting [22] is: measured here: combination with BGB IC40, at 0.05 µM.
Where [23] appears, read: measured here: combination with cisplatin, at 0.5 µM.
The mark [24] stands for this setting: measured here: combination with cisplatin, at 5 µM.

SMILES strings stand for the structures. “And” between values parts separate entries of the source, which are not always exact repeats. Equal values may be shown once. The source made the active and inactive calls. Cut-off read from the data, not from the text of the source, unless noted: active = inhibition above about 80%; inactive = the rest.

This is an account of results in PubChem BioAssay.

As to `COc1cc(Cn2cnc3nccnc3c2=O)cc(OC)c1`, the fold change is 0.919 (inactive) in assay [1] (setting [16]) and 2.53 in [1] (setting [17]). The results for the cell count in [1] (setting [18]) and in assay [1] (setting [19]) were 9000 and 9790, respectively. The z-score in assay [2] (setting [20]) was -0.417 (inactive); in [2] (setting [21]), -0.582; in assay [3] it was -0.515 (inactive).

With `O=C(Nc1nncs1)NC1Cc2ccccc2C1`, the results for the fold change in [1] (setting [16]) and in [1] (setting [17]) were 0.87 (inactive) and 1.52, respectively. In addition, the cell count in assay [1] (setting [18]) came out at 8130; in [1] (setting [19]), 9340. In addition, the z-score in assay [2] (setting [20]) was -0.741 (inactive); in [2] (setting [21]), -0.221; in [3], -0.6 (inactive).

Take `Cc1cc(CN(C)C(=O)c2cc(-c3cnn(C(C)C)c3)nc3cc(F)ccc23)on1`: the fold change was 0.883 (inactive) in assay [1] (setting [16]) and 1.43 in assay [1] (setting [17]). Further, the values for the cell count in [1] (setting [18]) and in assay [1] (setting [19]) were 8520 and 9660, respectively. In addition, the figures for the z-score in assay [2] (setting [20]), in assay [2] (setting [21]) and in [3] were -1.12 (inactive), 0.385 and -0.48 (inactive), respectively.

On to `Nc1nc(Cl)nc2c1ncn2C1CC(O)C(CO)O1` (stereo unspecified), for which the fold change is 0.657 (active) and 0.485 (active) in assay [1] (setting [16]); 3.27 and 5.56 in [1] (setting [17]). For the same compound, the cell count is 1440 and 1620 in [1] (setting [18]); 2200 and 3330 in [1] (setting [19]). Besides, the z-score in assay [2] (setting [20]) was 0.255 (inactive); in assay [2] (setting [21]), 0.0981; in assay [3] it was -1.71 (inactive). The inhibition (commonly the change of the read-out against control, counted positive when it falls) in [4] (at 0.5 µM, stronger effect = higher value) is -16% (inactive) and 3.33% (inactive); in assay [4] (measured here: combination with BGB IC20, at 0.005 µM), -14.4% and 7.64%; in assay [4] (measured here: combination with BGB IC40, at 0.005 µM), -28.7% and 21.8%; in assay [4] (setting [22]), -54.9% and 15%; in assay [4] (measured here: combination with cisplatin, at 0.5 µM, stronger effect = higher value), -23.7% and 50.7%; in [4] (measured here: combination with cisplatin, at 5 µM, stronger effect = higher value), 76.7% and 86.2%. Also, the inhibition in assay [5] (BGB combo, at 5 µM) is 83.3% and 87.6%; in assay [5] (at 0.5 µM), 6.11% (inactive) and 14.7% (inactive); in [5] (cisplatin combo, at 5 µM) it was 79% and 81.5%; in [5] (measured here: with BGB IC20 combination, at 0.5 µM), 10.3% and 9.34%; in [5] (measured here: with cisplatin IC20 combination, at 0.5 µM), -1.24% and 16.1%; in [5] (single agent, at 5 µM), 84.5% and 87.2%. For the same compound, the inhibition was -1.92% and -30.4% in [6] (BGB IC20 combo, at 0.005 µM); -14.5% and -25.7% in assay [6] (BGB IC40 combo, at 0.005 µM); -14.6% and -11.7% in assay [6] (BGB IC40 combo, at 0.05 µM); -34.2% (inactive) and -10.6% (inactive) in assay [6] (at 0.5 µM); -18.7% and -11.7% in assay [6] (cisplatin combo, at 0.05 µM); -35.7% and -23.4% in [6] (cisplatin combo, at 0.5 µM). For the same compound, the inhibition was -35.2% and -39.5% in assay [6] (cisplatin combo, at 5 µM); -14.9% and -11.7% in [6] (measured here: 5 uM single agent, at 5 µM); -20.9% (inactive) and -13% (inactive) in [7] (at 0.5 µM); -46.2% and -32.5% in [7] (setting [22]); 26.2% and 30.5% in [7] (setting [23]); 52% and 76.7% in assay [7] (setting [24]). For the same compound, the inhibition was 22.5% (inactive) and 18.5% (inactive) in assay [8] (at 0.5 µM); 21.3% and 13.2% in assay [8] (measured here: with BGB IC20, at 0.5 µM); 92.2% and 94.6% in assay [8] (measured here: with BGB IC20, at 5 µM); 10.1% and 11.2% in assay [8] (measured here: with cisplatin IC20, at 0.5 µM); 90.5% and 90% in assay [8] (measured here: with cisplatin IC20, at 5 µM); 94.7% and 91.5% in [8] (single agent, at 5 µM). In addition, the inhibition is -92.1% (inactive) and -37.1% (inactive) in [9] (at 0.5 µM); -60.9% and -36.5% in [9] (measured here: combination with BGB at IC20, at 0.5 µM); -146% and -71.4% in assay [9] (measured here: combination with cisplatin at IC20, at 0.5 µM); 93.4% (active) and 93.2% (active) in [10] (at 0.5 µM); 87.7% and 88.9% in [10] (measured here: combo with BGB at IC20, at 0.5 µM); 96.3% and 94.8% in [10] (measured here: combo with cisplatin at IC20, at 0.5 µM). For the same compound, the inhibition was 12.5% (inactive) and 14.8% (inactive) in [11] (at 0.5 µM); -7.25% and -6.1% in assay [11] (measured here: inhibition with BGB combination, at 0.05 µM); -13.8% and -6.66% in assay [11] (measured here: inhibition with cisplatin combination, at 0.05 µM); -3.57% (inactive) and 10.2% (inactive) in assay [12] (at 0.5 µM); 24.5% and 43.1% in assay [12] (setting [23]); 61.9% and 69.5% in [12] (setting [24]). In addition, the inhibition in assay [13] (at 0.5 µM) is 3.02% (inactive) and 2.95% (inactive); in [13] (measured here: BGB combination, at 0.5 µM), -5.54% and -2.62%; in assay [13] (measured here: BGB combination, at 5 µM), 46.1% and 53.6%; in assay [13] (measured here: cisplatin combination, at 0.5 µM), -4.37% and -12.8%; in assay [13] (measured here: cisplatin combination, at 5 µM) it was 61.1% and 70%; in [14] (BGB combination, concentration series, at 5 µM), 43.2% and 57.7%. Moreover, the inhibition in [14] (at 0.5 µM) is 20.9% (inactive) and 19.3% (inactive); in [14] (cisplatin combination, concentration series, at 5 µM), 48.4% and 63.7%; in [15] (at 0.5 µM), 58.1% (inactive) and 38.4% (inactive); in assay [15] (measured here: combo with BGB IC20, at 0.5 µM) it was 62.6% and 39.2%; in [15] (measured here: combo with cisplatin IC20, at 0.5 µM), 42.6% and 31.2%.
